In PubChem BioAssay AID720575 (National Center for Advancing Translational Sciences (NCATS), 2013):
Some of the results follow. Results filed as inconclusive are left out. Active and inactive are the calls of the source. Calls follow the shape of the dose curve; as a rule, active = well fitted inhibition curve with a large enough effect; inconclusive = small, poorly fitted or top-dose-only effect; inactive = no such curve, though single readings can be large or run the other way.

Experiment: qHTS Assay for Inhibitors of Hepatitis C Virus (HCV): Confirmation Assay for Cherry-picked Compounds
Details: HCVcc-Cre infectious virus cell assay, luciferase, inhibition
Text: Hepatitis C virus (HCV) infects about 200 million people in the world. Many infected people progress to chronic liver disease including cirrhosis with a risk of developing liver cancer. To date, there is no effective vaccine for hepatitis C. Current therapy based on interferon is only effective in about half of the patients and is associated with significant adverse effects. The fraction of people with HCV who can complete a successful treatment is estimated to be no more than 10 percent. Recent development of direct-acting antivirals against HCV, such as protease and polymerase inhibitors, is promising but still requires combination with peginterferon and ribavirin for maximal efficacy. In addition, these agents are associated with high rate of resistance and many have significant side effects. Due to the lack of a culture system for infectious HCV, the search for new HCV drugs has been greatly hampered. […] High-throughput screening (HTS) with an infectious HCV system would cover the complete spectrum of potentially druggable targets in all stages of HCV lifecycle, and would have more biological relevance than other cell-based assays. Moreover, targeting several key processes in the viral life cycle may not only increase antiviral efficacy; more importantly, it may also reduce the capacity of the virus to develop resistance to the compound.
The goal of this project is to identify novel HCV inhibitors as new therapies for hepatitis C, using a highly sensitive and specific assay platform based on a HCV infectious cell culture system established in the laboratory and adapted for high-throughput HCV drug screen. The data herein is the result of the confirmation assay against the cherry picked compounds. Decrease in the confirmatory assay signal, indicative of the HCV inhibition is the desired outcome for this assay.
NIH Chemical Genomics Center [NCGC]
NIH Molecular Libraries Probe Centers Network [MLPCN]
Assay Submitter (PI): Jake Liang, NIDDK
Cells were plated in a 1536-wel tissue culture grade plates at a final concentration of 1,000 cells/well (3 uL volume). The assay plate was culture for 4 h. Then 23 nL of compounds from the library collection was added to each well followed by 2.5 µL of HCVcc-Cre virus (~ 0.5 moi). The plates were further cultured for 44 hr at 37C. A volume of 4.5 uL luciferase substrates was added to each well and the plates were incubated at room temperature for 15 min. The luciferase activity was read for 15 sec using the PerkinElmenr ViewLux plate reader.
Also: nearly all actives have a fitted effect of over 80% in size.

Potency, active:
COc1ccc(C(C(=O)NC2CCCCC2)N(C(=O)CCl)c2ccccc2Cl)cc1 (stereo unspecified) 3.15 µM
CCC(C(=O)OCC(=O)Nc1ccc(C(=O)Nc2ccc(OC)cc2)cc1)c1ccccc1 (stereo unspecified) 8.87 µM
COc1ccc(Cl)cc1NC(=O)c1oc(C)nc1C 12.5 µM
COc1ccc(NC(=O)c2sc(N3CCOCC3)nc2-c2ccccc2)c(OC)c1 14.1 µM
CCCOc1ccc(C(=O)C(CCC(CNCC)C(=O)c2ccc(OCCC)cc2)CNCC)cc1 (stereo unspecified) 7.05 µM
CCCc1nc2ccccc2c(C(=O)OCc2nnc(-c3cc(OC)c(OC)c(OC)c3)o2)c1CC 14.1 µM
Cc1ccc(C)c(NC(=S)NNC(=S)Nc2ccc(C(C)C)cc2)c1 22.3 µM
Cc1cc(-c2cccs2)nc(-n2cccc2)n1 9.95 µM
CC(C)(C)Nc1nc(-c2ccccn2)nc2ccccc12 1.99 µM
CN(C)c1nc(N)nc(CSc2nnnn2-c2cccc3ccccc23)n1 5.6 µM
COCCCn1c(SCc2cccc(OC)c2)nc2cc(OC)c(OC)cc2c1=N 14.1 µM
Cc1c(-c2cccc(Cl)c2)nc2ccccc2c1C(=O)OCC(=O)N(C)C1CCS(=O)(=O)C1 (stereo unspecified) 14.1 µM
CC(C)(C)c1ccc(Oc2ccc(N)cc2)cc1 2.8 µM
Cc1ccc(C)c(N2CCN(C(=O)CCCCCn3c(=S)[nH]c4ccc(N5CCOCC5)cc4c3=O)CC2)c1 2.8 µM
COc1ccc(OCCNC(=O)c2cc(C3CC3)nc3c2cnn3C(C)C)cc1 0.353 µM
N#C/C(=C1\CCCN1)c1nc(-c2ccccc2)cs1 14.1 µM
